# Test results reported in the supplement of paper PMC6555819.
# Tested on: VDR:RXRa (NR concentration 270 nM, RXRa partner concentration 90 nM)
# Experiment: PBM binding z-score (relative to random genomic background probes); higher = stronger binding; sequences stand for … in GC…GCGATTGACAGCGTAGAATGAAGG
# Experimental: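 Protein-binding microarray (Agilent 4x180K custom design, double-stranded 60-nt probes: 5' GC cap, 34-nt variable region, 24-nt constant primer region; full probe sequence given). Purified or IVT nuclear receptor:RXRα heterodimers (3:1 NR:RXRα, mostly 270:90 nM) or homodimers were incubated for 1 h in PBS with 2% milk and no ligand, then detected with Alexa488 antibodies. Fluorescence from o1-orientation probes (~5 replicates averaged) was converted to z-scores against 500 random hg19 background probes. Variable regions are seed direct-repeat (DR0–DR5) sites, all their single-nucleotide variants and half-site ablations.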
row,Sequence,PBM binding z-score
1,CGAACTAGGTCAAAGGTCAAAGTCGAGCCAACCA,6.78
2,CATCGGAGGACAGAAGGTCAGAGCTGTCCGCTTT,1.06
3,TAGCCTAGGTCAGATCGGGCCAGAATACGCTATA,0.522
4,TCATACAGGTAAAAGGTGAAAGTCGGTGTGGTAA,1.64
5,CCAGACAGGTGAAAGGTACCTCAGTCTGGTACGC,0.0967
6,ATCTCTAGGTAAAAGTTCAGTGAGTCCCGAGGAT,2.09
7,ATCGAAAGTTCGTGAGGTGAGTATACAGAAAGGC,2.02
8,TTACCAAGGTGAGCTGAGCTCGTTGATCCAACTC,-0.427
9,ATATGTAGGTTACATCCGGGTCATTCAGGCTATG,4.26
10,ATCGAGAGGTCGAGGTGAGTATAGAGAAAGGGAA,2.41
11,TCTTGTAGATCAAGCAGGTTAAGAAAGCCTGAGT,0.61
12,CGAACTAGGTCTGAACAGGACAGTGAAGGATGAT,-0.557
13,AGATTGAGGTTAAGATCAGGGAAACAGAATACAT,1.42
14,ATATGTAGCTTATCGGGTCATTCAGTTTGCGCAT,4.71
15,TTGCCAAGGTGAAGGTCGTTGATCCCTCTGTAGA,1.08
16,TCTTGTAGATAAGCAGGTTAAGAAAGCTGGCCAA,0.177
17,TAGCCTAGGTCATTCAGGGGCCAGTCTAGAAAGC,2.76
18,CAGACTAGGTCAAGAGGTCAAAGTCCGCTTCCCG,5.97
19,TCATATAGGTAAACAGGTTAAAGTCCGTAAGTTA,1.88
20,TAGCCTAGGTCATGGGCCAGTAGACCACGCGAAC,1.85

row,Sequence,PBM binding z-score
1,ATCTCTAGGTAAAGATAGTTCAGGGAATGCAAAT,0.786
2,ATCTCTAGGTAAGAAGTTCAGTGAAAGAGAGGAC,0.919
3,ACTAGTTGGTCAGCTGAGGTCACACAGAATTCGG,4.42
4,CAAACTAGGTCAGGAAAGGTCAAAGTCGAATGAC,6.31
5,ATCTCTAGGTAAAGATACTTCAGTGAATGCAAAT,0.244
6,ATCTATAGGTAAGACTCAGTTCAGTGAAGAACGC,0.866
7,TCGAGTAGGTTAGGGGCCTTCAGAATGGCGTCGA,-0.482
8,CCTGCTAGGTCGTGGTCAGCTAATCTACAGTATG,-0.0552
9,ATATGTAGGTTAAGGCTCATTCAGGTTGGTTCGC,0.395
10,ACTAGCAGGCCTAGTTTGGGTCACTCAAACAAAG,-0.0369
11,GGAACGAGGACAAGTTGATAGCAGAGTTTGATGG,0.0641
12,AGTCAAAGTTCAAGACGAGGTAACGTAAAGCACG,4.07
13,TCTATTAGTTGAAGTGCAACCGACGAGTCCGTTT,1.22
14,TTACCAAGGGGAGCTGAGGTCGTTGATCCAACTC,2.08
15,AGAATGAGGTTATTAAGATCAGGGTATTGCGGTC,2.43
16,CGTCAAAGTTCAACTAAGGTAAGGTAAAGCACGC,4.17
17,CGAACTAGGTCATCCATGACAGTGAATACATTGA,2.45
18,GCTGCTAGGTCAGATTGGTCAGCTAACGGGTACG,0.624
19,CGAACTAGGTCAAGGACAGGGAATCTCCGCACGC,1.09
20,CGTCCAACGTCAGAGAGGTCAGTGAATGCCGAGT,3.23
